Measles inh – inhibitors of measles virus growth in infected cells. infected Vero cells, GFP fluorescence, 64 h; hits give low values. z-score (no concentration beside the values). actives 0.1% (n = 33,000); in the data active = z-score below about -3
* marks the source's active call; other numbers are inactive results. Shown is part of a subset that was picked to be rich in hits.

SMILES	Measles inh
Cc1cccc(Cl)c1OCCCc1c(C)n[nH]c1C	-0.53
CCC(=O)N1c2ccc(S(=O)(=O)NCCCN3CCC(C)CC3)cc2CC1C (configuration not stated)	-1.3
CCCCOC(=O)c1ccccc1N1C(=O)C2C3CCC(C3)C2C1=O (configuration not stated)	-0.03
Cc1ccc(C)c(N2C(=O)NC3CC2(C)Oc2ccc(Br)cc23)c1 (configuration not stated)	0.02
O=C(CCN1C(=O)COc2ccccc21)NCCN1CCc2ccccc2C1	-6.4*
CN1CCN(c2ccc([N+](=O)[O-])cc2S(=O)(=O)N2CCCC2)CC1	0.84
COC(=O)c1c(NC(=O)c2ccc(C)c([N+](=O)[O-])c2)sc2c1CCC2	1.6
COCc1nc2ccccc2n1CCOc1ccccc1C	-3.4*
Cc1cccc(C(=O)Nc2sc3c(c2C(=O)Nc2ccccc2Cl)CCCC3)c1	-4.4*
COC(=O)c1ccccc1N1C(=O)C2C3CCC(C3)C2C1=O (configuration not stated)	-3.7*
CC1C2NC(=S)N(c3ccc(F)cc3)C1(C)Oc1ccccc12 (configuration not stated)	-0.9
O=C(Nc1cccc(-c2nc3ccccc3s2)c1)c1cccs1	-0.07
Cc1ccc(NC(=O)CCNC(=O)Cn2cnc3ccccc3c2=O)c(Br)c1	-1.4
CCCCN(C)CCNC(=O)Cn1c(=O)[nH]c2ccccc2c1=O	-0.19
COc1ccc(-n2c(SC(C)C)nc3c([nH]c4ccccc43)c2=O)cc1	-0.39
C=CCSc1nnc2c(n1)OC(c1ccc(OC)c(OC)c1)Nc1ccc(Br)cc1-2 (configuration not stated)	0.76
CCCc1oc2c(cc(NS(=O)(=O)c3ccc(C)cc3)c3ccccc32)c1C(=O)OCC	0.8
CCCNC(=O)C1CC(=O)N(c2ccccc2)C1 (configuration not stated)	-0.16
CCc1ccc(NC(=O)C2CCN(C(=O)c3ccccc3C)CC2)cc1	-5*
Cc1ccc(C2C(=O)N(C3CCCCCC3)CC(=O)N2Cc2ccc3c(c2)OCO3)cc1 (configuration not stated)	-2.6
COCCn1c(=O)[nH]c2cc(C(=O)NC3CCN(Cc4ccccc4)CC3)ccc2c1=O	-1.4
Cc1cccc(C(=O)Nc2sc3c(c2C(=O)Nc2ccccc2Cl)CCC3)c1	0.38
CCCCOc1ccc(N2C(=O)C3C4C=CC(C4)C3C2=O)cc1 (configuration not stated)	-3.3*
Cc1cc(I)ccc1NC(=O)Cn1cnc2scc(-c3ccccc3)c2c1=O	-0.01
COc1ccc(N2C(=O)c3ccc(C(=O)OCC(=O)c4cccc([N+](=O)[O-])c4)cc3C2=O)cc1	-5*
SMILES	Measles inh
Fc1ccc(C2C=C(c3ccc(I)cc3)Nc3ncnn32)cc1 (configuration not stated)	0.19
CCCCN(CC)S(=O)(=O)c1ccc(C(=O)Nc2nc3ccc4sc(C)nc4c3s2)cc1	-0.14
CCOc1ccc(N=c2scc(-c3ccc(Cl)s3)n2CCc2ccc(S(N)(=O)=O)cc2)cc1	-0.59
COC(=O)c1ccc2c(c1)sc(=NC(=O)c1ccc(S(=O)(=O)N(C)C)cc1)n2C	-1.6
CCOC(=O)c1cnc2ccc(C(=O)OC)cc2c1Nc1cccc(C(=O)OC)c1	-0.89
CCCOc1cccc(C(=O)Nc2ccc(NC(=O)c3cccs3)cc2)c1	-0.15
Cc1cc(C2CC3CCC2C3)cc(C)c1O (configuration not stated)	-0.46
CCOC(=O)c1c(-c2ccccc2)csc1NC(=O)CN1C(=O)c2ccccc2C1=O	-0.17
Cc1ccc(NC(=O)C2(N3CCN(c4ccccc4)CC3)CCCCC2)cc1	-0.12
COc1ccc(OC)c(N2C(=O)C3C4CCC(C4)C3C2=O)c1 (configuration not stated)	-1
Cc1ccccc1C(=O)N1CCC(C(=O)Nc2ccccc2C(F)(F)F)CC1	0.84
CCOc1ccc(NC(=O)CC23CC4CC(CC(C4)C2)C3)cc1	-0.82
CCCCCCSc1nnc(-c2ccco2)c(-c2ccco2)n1	-0.77
O=C(CSc1nc2ccccc2c(=O)n1-c1ccc(F)cc1)NCc1ccccc1	-0.74
CC1(C)CC(=O)c2c(oc3ccc(NS(=O)(=O)c4ccc5ccccc5c4)cc23)C1	0.25
CC(C)OC(=O)c1c(NC(=O)c2ccc(Cl)c([N+](=O)[O-])c2)sc2c1CCCC2	-3.8*
COc1cc(-c2nc(Nc3ccc(C)cc3)c3ccccc3n2)cc(OC)c1OC	-0.38
Cc1ccc(C(=O)CC2(O)C(=O)N(Cc3ccccc3)c3ccccc32)cc1 (configuration not stated)	-0.1
CCOc1cc(C2C(C(=O)OC3CCCCC3)=C(C)NC3=C2C(=O)C(C(=O)OC)C(C)C3)ccc1O (configuration not stated)	0.68
CCN1CCN(c2cc(C)c3cc(NC(=O)Cc4cccc(C)c4)ccc3n2)CC1	-1.5
Cc1cn2c3ccccc3n(CCN3CCCCC3)c2n1	-0.96
Cc1cccc(NC(=O)C2C3C=CC4(O3)C2C(=O)N(C2CCCC(C)C2C)C4C(=O)NC2CCCCC2C)c1 (configuration not stated)	-0.68
COc1cccc2cc(-c3csc(NC(=O)CCC(=O)NC4CCCCCC4)n3)c(=O)oc12	-0.14
CCCCCCCSc1nnc2nc(C)cc(C)n12	-3.1*
